The results in this text go back to PubChem BioAssay (NCATS).

Experiment [1] addresses Glucocorticoid receptor (Homo sapiens) (UniProt P04150). As to the kind of experiment: qHTS assay for small molecule agonists of glucocorticoid receptor signaling (AID 588532; active = well fitted curve in the direction sought with a large enough effect in the signal ratio, with a control signal flat; the % refers to the signal ratio;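 also: 100% = dexamethasone at 0.1 µM and 0% = DMSO only wells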). Conditions: HeLa MMTV-bla, beta-lactamase ratio, agonist, 18 h; stronger effect = higher value; percent of dexamethasone control, DMSO zero. The essentials: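 Agonist-mode qHTS: GRE-driven beta-lactamase in HeLa cells exposed 18 h to titrated compounds (up to 92 uM), then CCF4 ratio read after 2 h at RT; Hill-fitted EC50, efficacy relative to 0.1 uM dexamethasone.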

The target is the same in experiment [2]. As to the kind of experiment: qHTS assay for small molecule antagonists of glucocorticoid receptor signaling (AID 588533; active = well fitted inhibition curve with a large enough effect in the signal ratio, with a control signal flat, not every such curve was filed as active; the % refers to the signal ratio;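 also: cells stimulated with 2 nM dexamethasone as agonist; % is scaled to controls: 0 for no effect and ±100 for the full control effect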). As to conditions: HeLa MMTV-bla, GRE beta-lactamase ratio, antagonist mode, 18 h; series mostly up to 76.8 µM. A digest of the protocol:
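Antagonist-mode qHTS: compound titrations added to GRE-bla HeLa cells, then dexamethasone 2 nM final; 18 h, 37 C. CCF4 FRET fluorescence normalized to dexamethasone and DMSO; IC50 from Hill fit.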

Experiment [3] can be described thus: qHTS assay for small molecule antagonists of peroxisome proliferator-activated receptor delta signaling (AID 588535; active = well fitted inhibition curve with a large enough effect in the signal ratio, with a control signal flat, not every such curve was filed as active; the % refers to the signal ratio;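 as to max response: cells co-treated with a PPAR-delta agonist as stimulator during compound exposure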). Conditions: HEK293T PPARd-UAS-bla, beta-lactamase FRET ratio, 18 h; 460 nm channel. A digest of the protocol: (§1)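 Titrations were run on PPAR-delta-UAS-bla HEK293T cells in charcoal/dextran-stripped serum, incubated 18 h at 37 C. CCF4 fluorescence (460/530 nm) after 2 h RT; Hill equation yields IC50 and maximal response.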

Experiment [4] concerns the target Peroxisome proliferator-activated receptor delta (Homo sapiens) (UniProt Q03181). Described as above. As to conditions: HEK293T PPARd-UAS-bla, beta-lactamase FRET ratio, 18 h; series mostly up to 76.7 µM. The essentials: as §1
Experiment [5] deals with Retinoic acid receptor RXR-alpha (Homo sapiens) (UniProt P19793). As to the kind of experiment: qHTS assay for small molecule agonists of retinoid X receptor alpha signaling (AID 588544; calls by dose curve;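 also: 0% = DMSO basal wells and 100% = reference agonist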). Conditions: HEK293T RXRa-UAS-bla, beta-lactamase reporter, 18 h; series mostly up to 76.7 µM.
Sequence of Retinoic acid receptor RXR-alpha (Homo sapiens) (P19793 whole entry, looked up): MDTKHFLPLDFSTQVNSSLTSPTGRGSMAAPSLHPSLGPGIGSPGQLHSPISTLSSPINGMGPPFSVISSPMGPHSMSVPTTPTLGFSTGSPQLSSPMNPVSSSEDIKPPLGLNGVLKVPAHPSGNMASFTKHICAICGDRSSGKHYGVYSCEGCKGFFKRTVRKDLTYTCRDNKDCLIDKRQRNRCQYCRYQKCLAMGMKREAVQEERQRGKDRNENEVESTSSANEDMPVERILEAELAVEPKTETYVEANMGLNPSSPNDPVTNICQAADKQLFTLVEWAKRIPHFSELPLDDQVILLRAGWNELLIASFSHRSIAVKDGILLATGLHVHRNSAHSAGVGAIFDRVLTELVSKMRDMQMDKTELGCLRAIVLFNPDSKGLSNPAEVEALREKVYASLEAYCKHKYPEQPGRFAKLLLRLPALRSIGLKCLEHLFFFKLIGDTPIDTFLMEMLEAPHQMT
Experiment [6] deals with Thyroid hormone receptor beta (Homo sapiens) (UniProt P10828). As to the kind of experiment: qHTS assay for small molecule agonists of thyroid hormone receptor beta signaling (AID 588545; calls by dose curve). As to conditions: TR-UAS-bla GripTite HEK 293, beta-lactamase ratio, agonist mode, 18 h; series mostly up to 76.7 µM. A digest of the protocol:
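Agonist-mode beta-lactamase reporter assay, HEK 293 cells, 2% charcoal/dextran FBS; cells plated 4 hrs, compound 18 hrs at 37 C, CCF4 2 hrs RT. Normalized to 10 nM T3 (100%) and DMSO (0%); Hill fit gives EC50, efficacy.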

Experiment [7] in a line: qHTS assay for small molecule antagonists of retinoid X receptor alpha signaling (AID 588546; active = well fitted inhibition curve with a large enough effect in the signal ratio, with a control signal flat, not every such curve was filed as active; the % refers to the signal ratio;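 also: cells stimulated with 9-cis-retinoic acid as agonist; % is scaled to controls: 0 for no effect and ±100 for the full control effect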). Conditions: HEK293T RXRa-UAS-bla, beta-lactamase ratio, antagonist mode; measured here: W530 green channel, cytotoxicity proxy. A digest of the protocol: (§2)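 Beta-lactamase reporter inhibition, read as CCF4 fluorescence ratio (ex 405, em 460/530 nm) after 2 h at RT. HEK293T UAS-bla cells, 2500/well, were stimulated with 9-cis-RA at 500 or 100 nM final alongside test compound for 18 h at 37 C.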

Experiment [8] concerns the target Retinoic acid receptor RXR-alpha (Homo sapiens) (UniProt P19793). The experiment is described as above. Conditions: HEK293T RXRa-UAS-bla, beta-lactamase ratio, antagonist mode. The essentials:
as §2

A short description of experiment [9]: qHTS assay for small molecule activators of the p53 signaling pathway (AID 651743; active = well fitted activation curve with a large enough effect in the signal ratio, not every such curve was filed as active; the % refers to the signal ratio; also: % of control where 0% means no effect). Conditions: HCT-116 p53RE-bla, beta-lactamase FRET ratio, 16 h; activation: stronger effect = higher value. The essentials:
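After 16 hours compound treatment at 37 C, HCT-116 cells stably expressing p53RE-driven beta-lactamase were loaded with LiveBLAzer B/G FRET substrate for 2 hours at room temperature. Fluorescence intensity served as the p53 activation read-out.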

Experiment [10] can be described thus: qHTS assay for environmental chemicals that activate the Aryl hydrocarbon Receptor (AhR) signaling pathway (AID 651777). Also: % of control where 0% means no effect; nearly all actives have a fitted effect of over 15% in size. As to conditions: 1A2-DRE human hepatoma cells, luciferase, 24 h; activation: stronger effect = higher value. A digest of the protocol: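 Human hepatoma 1A2-DRE cells, stably carrying a dioxin response element and CYP1A2 promoter driving luciferase, were exposed to compounds for 24 hr at 37 C and 5% CO2. Luciferase signal was then read after 30 min One-Glo at room temperature.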

Experiment [11] concerns the target Peroxisome proliferator-activated receptor alpha (Homo sapiens) (UniProt Q07869). As to the kind of experiment: qHTS assay for small molecule agonists of the peroxisome proliferator-activated receptor alpha (PPARalpha) signaling pathway (AID 651778). Also: % of control where 0% means no effect. Conditions: PathHunter PPARalpha complementation, chemiluminescence, 6 h; max response: stronger effect = higher value. A digest of the protocol: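 Chemiluminescence from complemented enzyme reported PPARalpha activation in cells after 6 hr of compound treatment at 37 C. The detection reagent was incubated for 60 min at room temperature, and compounds were scored as agonists.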

The nature of experiment [12]: qHTS assay for small molecule agonists of the antioxidant response element (ARE) signaling pathway measured by Nrf2-dependant transcriptional activity (AID 720636; active = well fitted curve in the direction sought with a large enough effect in the repeat runs; an effect the other way counts as inactive or inconclusive; also: % of control where 0% means no effect). Conditions: ARE-luc HepG2, Nrf2 luciferase reporter, 16 h; series mostly up to 92.4 µM. The essentials:
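ARE-luc HepG2 cells carrying an Nrf2-responsive luciferase reporter were plated in medium with 1% dialyzed FBS, left 6 hr at 37 C to attach, then exposed to compound for 16 hr. Luciferase luminescence was read after ONE-Glo addition.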

Experiment [13] in a line: qHTS assay for small molecule agonists of the antioxidant response element (ARE) signaling pathway measured by Nrf2-dependant transcriptional activity - cell viability counter screen (AID 720653; active = well fitted curve in the direction sought with a large enough effect in the repeat runs; an effect the other way counts as inactive or inconclusive; also: % is scaled to controls: 0 for no effect and ±100 for the full control effect). As to conditions: ARE-bla HepG2 viability, CellTiter-Glo ATP luminescence, 16 h; max response: stronger effect = lower value. The essentials: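 Cytotoxicity counter screen: intracellular ATP quantified by CellTiter-Glo luminescence in the same ARE-bla HepG2 plates, after 16 h compound exposure and a 2 h beta-lactamase substrate step.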

A short description of experiment [14]: qHTS assay for cell viability of HEK293 cells (AID 743288). Also: % is scaled to controls: 0 for no effect and ±100 for the full control effect; nearly all actives have a fitted effect of over 50% in size. As to conditions: ATP luminescence (CellTiter-Glo), 18 h; max response: stronger effect = lower value. A digest of the protocol: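 HEK293, 18 h, 37 C, ATP luminescence. Cells at 2,000/well were allowed at least 5 h to settle before dosing; CellTiter-Glo developed 30 min at RT.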
The nature of experiment [15]: qHTS assay for cell viability of the p53RE-bla HCT-116 cell line (AID 743292). Also: % is scaled to controls: 0 for no effect and ±100 for the full control effect; nearly all actives have a fitted effect of over 55% in size. Conditions: p53RE-bla HCT-116 viability, ATP luminescence, 16 h; series mostly up to 95 µM. The essentials: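 CellSensor p53RE-bla HCT-116 cells, 4,000/well, preincubated 5 h at 37 C, then exposed to compounds in DMSO for 16 h at 37 C. Viability read as CellTiter-Glo luminescence (intracellular ATP) after 30 min at room temperature.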

For experiment [16], the target named is Nuclear receptor subfamily 1 group I member 2 (Rattus norvegicus) (UniProt Q9R1A7). As to the kind of experiment: qHTS assay for small molecule activators of the rat pregnane X receptor (rPXR) signaling pathway (AID 651751; call rule not given here; also: 0% is about no effect). As to conditions: rPXR reporter cells, luciferase (One-Glo), 24 h.
Sequence of Nuclear receptor subfamily 1 group I member 2 (Rattus norvegicus) (Q9R1A7 whole entry, looked up): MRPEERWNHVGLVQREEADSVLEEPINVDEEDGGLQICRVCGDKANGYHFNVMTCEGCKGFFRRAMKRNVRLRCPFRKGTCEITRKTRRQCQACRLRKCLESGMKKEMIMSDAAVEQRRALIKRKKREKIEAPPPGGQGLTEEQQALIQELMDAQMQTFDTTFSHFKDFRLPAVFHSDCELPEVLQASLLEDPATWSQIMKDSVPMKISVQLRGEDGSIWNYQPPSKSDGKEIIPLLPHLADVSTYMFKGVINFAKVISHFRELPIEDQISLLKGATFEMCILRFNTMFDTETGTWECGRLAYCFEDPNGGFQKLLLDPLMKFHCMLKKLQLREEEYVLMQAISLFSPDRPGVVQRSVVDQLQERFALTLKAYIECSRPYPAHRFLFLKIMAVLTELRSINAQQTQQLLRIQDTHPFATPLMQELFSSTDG
The nature of experiment [17]: qHTS assay for small molecule activators of the human pregnane X receptor (PXR) signaling pathway (AID 720659; call rule not given here; also: 0% is about no effect). As to conditions: DPX-2 HepG2 CYP3A4-luciferase, 24 h; series mostly up to 92.3 µM.
A short description of experiment [18]: qHTS assay for small molecule activators of the nuclear factor-kappa B (NF-kB) signaling pathway (AID 651749; active = well fitted activation curve with a large enough effect in the signal ratio; the % refers to the signal ratio; also: % of control where 0% means no effect). As to conditions: NF-kB-bla ME-180 cells, beta-lactamase FRET ratio, 16 h; activation: stronger effect = higher value. The essentials:
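Activation measured after 16 hr compound treatment at 37C, 5% CO2, of 2,000 ME-180 cells/well stably expressing an NF-kB response element–driven beta-lactamase reporter, via FRET-disruption fluorescence.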

Experiment [19] deals with Vitamin D3 receptor (Homo sapiens) (UniProt P11473). Description: qHTS assay for small molecule antagonists of vitamin D receptor signaling (AID 588541; calls by dose curve;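 also: receptor activated by calcitriol during compound treatment; % is scaled to controls: 0 for no effect and ±100 for the full control effect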). As to conditions: HEK293T VDR-UAS-bla, beta-lactamase ratio, antagonist mode; series mostly up to 76.7 µM. The essentials:
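Antagonist-mode beta-lactamase reporter assay: HEK293T VDR-UAS-bla cells were exposed to titrated compound alongside 1-alpha,25-dihydroxyvitamin D3 at 3 nM final for 16 h. Values were normalized to the 50 nM agonist control and DMSO basal, with IC50 and efficacy from Hill equation fits.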

Experiment [20] shares this target. Description: qHTS assay for small molecule agonists of vitamin D receptor signaling (AID 588543; calls by dose curve;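 also: 0% = DMSO basal and 100% = reference agonist control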). Conditions: HEK293T VDR-UAS-bla, beta-lactamase ratio, 16 h; series mostly up to 76.8 µM. The essentials: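 Measured: β-lactamase reporter activity (CCF4, 405 nm excitation, 460/530 nm emission) in HEK293T VDR-UAS-bla cells after 16 h compound exposure at 37 °C. Normalization against 50 nM 1α,25-dihydroxyvitamin D3 and DMSO; Hill-fit EC50.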

Each structure is given as a SMILES string. Results filed as inconclusive are left out. Active and inactive are the calls of the source. Unless noted, calls follow the shape of the dose curve; as a rule, active = well fitted curve in the direction sought with a large enough effect; inconclusive = small, poorly fitted or top-dose-only effect, or another doubt; inactive = no such curve, though single readings can be large; an effect the other way counts as inactive or inconclusive.

Sequence of Glucocorticoid receptor (Homo sapiens) (P04150 whole entry, looked up): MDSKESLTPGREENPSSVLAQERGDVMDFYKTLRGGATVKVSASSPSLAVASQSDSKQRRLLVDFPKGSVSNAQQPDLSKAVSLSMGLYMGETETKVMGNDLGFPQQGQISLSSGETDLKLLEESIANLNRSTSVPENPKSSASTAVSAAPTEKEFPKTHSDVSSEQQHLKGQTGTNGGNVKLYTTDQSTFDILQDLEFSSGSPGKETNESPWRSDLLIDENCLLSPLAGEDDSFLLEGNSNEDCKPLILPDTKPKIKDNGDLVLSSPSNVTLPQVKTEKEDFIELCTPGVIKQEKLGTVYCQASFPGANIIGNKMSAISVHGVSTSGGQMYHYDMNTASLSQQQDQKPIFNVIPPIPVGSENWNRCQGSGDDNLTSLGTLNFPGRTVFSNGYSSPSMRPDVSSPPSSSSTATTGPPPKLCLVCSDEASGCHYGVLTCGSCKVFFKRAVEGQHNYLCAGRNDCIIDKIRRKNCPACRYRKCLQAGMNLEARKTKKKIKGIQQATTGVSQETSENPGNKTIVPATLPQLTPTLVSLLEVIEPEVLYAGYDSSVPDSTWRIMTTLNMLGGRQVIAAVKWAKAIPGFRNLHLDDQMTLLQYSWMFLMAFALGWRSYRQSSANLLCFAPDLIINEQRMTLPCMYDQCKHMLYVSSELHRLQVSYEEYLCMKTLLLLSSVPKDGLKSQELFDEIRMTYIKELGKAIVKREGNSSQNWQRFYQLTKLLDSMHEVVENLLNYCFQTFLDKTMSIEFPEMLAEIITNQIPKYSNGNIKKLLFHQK
Sequence of Peroxisome proliferator-activated receptor delta (Homo sapiens) (Q03181 whole entry, looked up): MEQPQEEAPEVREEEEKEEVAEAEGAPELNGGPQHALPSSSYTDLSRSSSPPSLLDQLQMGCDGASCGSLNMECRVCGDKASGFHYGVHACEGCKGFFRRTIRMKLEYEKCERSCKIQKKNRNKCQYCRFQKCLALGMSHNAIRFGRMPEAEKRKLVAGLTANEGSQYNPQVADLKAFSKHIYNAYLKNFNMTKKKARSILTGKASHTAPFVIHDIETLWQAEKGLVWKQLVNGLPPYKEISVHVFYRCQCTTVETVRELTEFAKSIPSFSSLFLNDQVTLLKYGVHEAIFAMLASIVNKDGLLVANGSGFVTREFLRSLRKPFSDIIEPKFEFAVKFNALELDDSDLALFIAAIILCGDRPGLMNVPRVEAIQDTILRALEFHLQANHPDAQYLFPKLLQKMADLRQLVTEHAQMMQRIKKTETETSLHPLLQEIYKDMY
Sequence of Vitamin D3 receptor (Homo sapiens) (P11473 whole entry, looked up): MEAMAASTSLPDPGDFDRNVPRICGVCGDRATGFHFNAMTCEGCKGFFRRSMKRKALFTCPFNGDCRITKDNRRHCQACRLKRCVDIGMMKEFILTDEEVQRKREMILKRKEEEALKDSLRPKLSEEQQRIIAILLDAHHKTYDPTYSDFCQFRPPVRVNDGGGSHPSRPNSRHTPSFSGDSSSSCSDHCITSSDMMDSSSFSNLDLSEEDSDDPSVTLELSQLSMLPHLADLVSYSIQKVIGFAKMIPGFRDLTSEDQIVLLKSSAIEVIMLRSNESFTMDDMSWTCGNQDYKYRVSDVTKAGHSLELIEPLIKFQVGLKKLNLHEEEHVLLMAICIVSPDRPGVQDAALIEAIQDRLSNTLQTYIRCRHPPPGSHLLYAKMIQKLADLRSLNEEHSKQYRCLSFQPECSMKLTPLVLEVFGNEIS
Sequence of Peroxisome proliferator-activated receptor alpha (Homo sapiens) (Q07869 whole entry, looked up): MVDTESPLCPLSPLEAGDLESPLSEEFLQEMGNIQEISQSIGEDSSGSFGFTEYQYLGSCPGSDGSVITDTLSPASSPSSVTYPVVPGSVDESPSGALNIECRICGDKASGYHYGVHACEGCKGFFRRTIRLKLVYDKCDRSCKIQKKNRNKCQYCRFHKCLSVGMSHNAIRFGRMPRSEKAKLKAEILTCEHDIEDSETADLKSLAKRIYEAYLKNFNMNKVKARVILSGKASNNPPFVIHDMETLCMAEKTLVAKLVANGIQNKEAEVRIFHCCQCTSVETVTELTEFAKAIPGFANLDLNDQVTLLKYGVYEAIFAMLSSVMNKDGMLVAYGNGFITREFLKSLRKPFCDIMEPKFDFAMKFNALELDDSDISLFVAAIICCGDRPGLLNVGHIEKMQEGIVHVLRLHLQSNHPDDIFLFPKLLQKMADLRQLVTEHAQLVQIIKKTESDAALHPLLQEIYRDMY
Sequence of Thyroid hormone receptor beta (Homo sapiens) (P10828 whole entry, looked up): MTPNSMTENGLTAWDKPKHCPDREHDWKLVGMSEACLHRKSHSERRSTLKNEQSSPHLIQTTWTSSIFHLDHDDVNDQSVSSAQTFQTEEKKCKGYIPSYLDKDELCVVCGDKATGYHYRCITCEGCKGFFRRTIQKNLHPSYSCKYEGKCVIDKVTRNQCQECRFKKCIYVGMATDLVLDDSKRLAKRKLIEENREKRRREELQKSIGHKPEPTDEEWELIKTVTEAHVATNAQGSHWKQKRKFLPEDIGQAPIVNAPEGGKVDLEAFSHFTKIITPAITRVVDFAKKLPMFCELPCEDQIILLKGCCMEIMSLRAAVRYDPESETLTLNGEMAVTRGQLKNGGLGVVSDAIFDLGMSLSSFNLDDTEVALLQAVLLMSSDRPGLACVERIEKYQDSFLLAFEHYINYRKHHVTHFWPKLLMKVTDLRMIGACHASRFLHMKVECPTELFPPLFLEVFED

For the compound `C=CCCCCCCCCCC`, the values for the activation in experiment [1], in experiment [9] and in experiment [10] were -14.2% (inactive), -0.565% (inactive) and -1.31% (inactive), respectively. Also, the Potency result in [2], in [4], in experiment [5], in [6], in experiment [12] and in experiment [15] was “inactive” each time. For the same compound, the max response in experiment [3] is -16.2%; in experiment [7] it was -3.33%; in experiment [8], 2.09% (inactive); in experiment [11] it was -0.224% (inactive); in experiment [13] it was -1.98% (inactive); in experiment [14], -2.08% (inactive). For the same compound, the max response in experiment [16] was -5.04% (inactive). Also, in experiment [17], the outcome was inactive.
For the compound `CCCCC(CC)CN1C(=O)C2C3C=CC(C3)C2C1=O` (stereo unspecified), the activation is -12.6% (inactive) in experiment [1], -2.19% (inactive) in experiment [9], 0.646% (inactive) in experiment [18] and -3.03% (inactive) in experiment [10]. Moreover, the Potency result in [6] and in experiment [12] was “inactive” each time. Moreover, the max response was 8.85% in [7], -2.63% (inactive) in experiment [8], 8.11% (inactive) in [13] and -5.32% (inactive) in [14].
For `CCCCCCCC/C=C\CCCCCCCC(=O)OC`, the activation in experiment [1] is -1.79% (inactive); in [9], 1.64% (inactive); in [18] it was -2.39% (inactive); in experiment [10], -0.866% (inactive). Besides, the Potency result in experiment [2], in experiment [4], in [19], in experiment [5], in [6] and in experiment [12] was “inactive” throughout. Besides, the Potency result in experiment [15] is “inactive”. For the same compound, the max response in [3] was -11.5%; in experiment [7] it was -9.12%; in [8], -0.729% (inactive); in experiment [11], 4.75% (inactive); in experiment [13], -4.89% (inactive); in experiment [16], 0.29% (inactive). Besides, the result in experiment [20] and in experiment [17] was inactive.
In the case of `CC1=CC(=O)CC(C)(C)C1`, the values for the activation in experiment [1], in experiment [9] and in experiment [10] were -9.62% (inactive), 0.625% (inactive) and 0.188% (inactive), respectively. The Potency result in experiment [2], in experiment [4], in experiment [19], in experiment [5], in [6] and in experiment [12] was “inactive” throughout. Further, in experiment [15], the Potency result was “inactive”. Further, the max response is 13.3% in experiment [3]; -3.41% in experiment [7]; -18.4% (inactive) in experiment [8]; 0.525% (inactive) in experiment [11]; -2.87% (inactive) in [14]; 1.52% (inactive) in [16]. In addition, the result in [20] and in experiment [17] was inactive.
As for `COc1cc(Cl)c(OC)cc1N`, the activation in experiment [1] is -0.0557% (inactive). In addition, the Potency result in experiment [2], in experiment [4], in experiment [5] and in experiment [12] was “inactive” each time. Besides, the max response in experiment [3] was -0.344%; in experiment [7] it was 1.78%; in experiment [13], 1.98% (inactive); in experiment [14], -8.15% (inactive); in [16], 6.4% (inactive). In addition, in experiment [20], the result was inactive.
As for `Cc1ccc2c(c1)C(=O)OC2=O`, the results for the activation in [1], in [9] and in experiment [10] were -1.62% (inactive), -6.05% (inactive) and 2.38% (inactive), respectively. For the same compound, the Potency result in experiment [2], in experiment [4], in experiment [19] and in experiment [5] was “inactive” in each case. Also, the max response is 33.6% in [3]; -9.63% in experiment [7]; -14.4% (inactive) in experiment [8]; -2.31% (inactive) in experiment [11]; -8.54% (inactive) in experiment [13]; -7.63% (inactive) in experiment [14]. Also, the max response in experiment [16] is 0.0212% (inactive). Besides, the outcome in experiment [20] and in experiment [17] was inactive.
